The results in this text go back to PubChem BioAssay AID743279 (National Center for Advancing Translational Sciences (NCATS), 2014).

Out of some 360,000 compounds screened, about 17,000 (4.7%) were called active. Not shown: some 5% with an inconclusive outcome. The full list was thinned out, with actives kept by preference. A number with no mark means an inactive call. Cut-off read from the data, not from the text of the source: active = activity change below about -50%; inconclusive = mostly about -30% to -49%; inactive = weaker than that.
% is set by controls: 0 for no effect and ±100 for the full control effect.

A short description of the assay: qHTS for Inhibitors of Inflammasome Signaling: IL-1-beta AlphaLISA Primary Screen. The note with it: THP-1 LPS/ATP IL-1B secretion, 16 h; at 57.5 µM, hits give low values. In a few lines:
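THP-1 cells pretreated 1 hr with compounds (up to 57.5 uM final), then stimulated with LPS (250 ng/mL final) plus ATP (1.25 mM final); secreted IL-1B measured by AlphaLISA after 16 hr, decreased signal indicating inhibition.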
Regarding `CC(=O)Nc1cccc(-c2cc3nc(NCc4cccnc4)n(C)c(=O)c3s2)c1`, the activity change is -0.936%.

In the case of `CCc1cc(C(=O)N(CC)CC(=O)Nc2c(F)cccc2F)sc1C`, the activity change was -0.176%.

Turning to `COc1cnn(-c2ccc([N+](=O)[O-])cc2)c(=O)c1Cl`, the activity change is -16.9%.

Take `C[C@H](CO)N1C[C@H](C)[C@H](CN(C)C(=O)c2ccncc2)OCc2ccccc2-c2c(n(C)c3ccccc23)C1=O`: the activity change was 42.4%.

Take `O=C(Cc1ccc(Br)cc1)N1CCN(c2ccccn2)CC1`: the activity change is 8.64%.

As for `COc1ccccc1OCCC(=O)OCC(=O)NCc1ccccc1`, the activity change was 18%.

Take `O=S1(=O)CCC(NC(=S)SCc2ccccc2Br)C1` (stereo not given): the activity change is -69% (active).

For `CCN(CC)CCCN=C(N)N`, the activity change is -17.5%.

Take `COc1cc(Cl)ccc1OCc1cc(C(=O)N2CC[C@@H]3CCCC[C@H]3C2)no1`: the activity change is -82.6% (active).

For `O=C(O)Cc1ccc(NC(=O)Nc2cccc3ccccc23)cc1`, the activity change is 11.3%.

Regarding `CN(C)Cc1ccc(F)cc1Sc1cc(Cl)ccc1Cl`, the activity change is 4.08%.

On to `O=S(=O)(O)c1cc2onnc2c2ccccc12`, for which the activity change is 0%.

Take `CCCC(=O)N1CCC1(C)C(=O)Nc1ccc(-n2cncn2)cc1` (stereo not given): the activity change was 0.196%.

As to `CCOc1ccc(OCC)c(-c2c(=O)n(OCc3ccc(Cl)cc3)c3ccccc3[n+]2[O-])c1`, the activity change was -67% (active).

As to `CC(C)Cc1nnc(N)s1`, the activity change was -2.84%.

In the case of `CC(C)(COC(=O)Nc1ccccc1)COC(=O)Nc1ccccc1`, the activity change was -50.5% (active).

Consider `COc1ccc(CN2C(=O)C(CC(=O)NCCN3CCOCC3)CC(C(=O)N(C(C)C)C(C)C)=C2C)cc1` (stereo not given), for which the activity change was 15.9%.

As to `O=C(CN1C(=O)NC2(CCCCC2)C1=O)NCCc1c[nH]c2ccccc12`, the activity change is 0%.

For the compound `NC(CSC1(c2ccccc2)c2ccccc2-c2ccccc21)C(=O)O` (stereo not given), the activity change was 24.5%.

With `COc1ccc(-c2cnc3c(c2)C(=O)N([C@H](C)CO)C[C@@H](C)[C@H](CN(C)Cc2ccccc2)O3)cc1`, the activity change is -26.2%.

In the case of `CN1CCN(CCNC(=O)Nc2ccccc2[N+](=O)[O-])CC1`, the activity change was -9.61%.

Turning to `Cc1ccc(C(=O)Nc2c(C#N)c(C)c(C)n2Cc2ccccc2)cc1`, the activity change was -11.6%.

In the case of `COc1cccc(C(NC(C)=O)c2nc(-c3cnc4ccccc4c3)cs2)c1` (stereo not given), the activity change was -1.76%.

Consider `CCOC(=O)C1(CCOc2ccccc2)CCN(Cc2cc(OC)cc(OC)c2)CC1`, for which the activity change was -89.9% (active).

In the case of `O=S(=O)(NCCCN1CCOCC1)c1ccc(F)c(Cl)c1`, the activity change was -0.644%.

On to `CCOC(=O)[C@]12CCC=C1N(Cc1ccccc1)C(=O)[C@H](CC(=O)N1CCCC1)C2`, for which the activity change is 48.2%.

For `COc1ccc(C(=O)/C=C/c2cccnc2)c(OC)c1`, the activity change was -96.6% (active).

Turning to `COc1ccc2nc(-c3ccccn3)ccc2c1`, the activity change is 19.8%.

As to `c1ccc(Cc2c(-c3ccco3)nc3c4ccccc4ccn23)cc1`, the activity change is -21.7%.

As to `CCc1oc(-c2ccc(OC)cc2)c(C(=O)OCCCCCO)c1C(C)OCCO` (stereo not given), the activity change was -1.94%.

On to `c1ccc(C(=NNc2nc3ccccc3s2)c2ccccn2)cc1`, for which the activity change is -21.7%.

With `Cc1ccc(NC(=O)Cn2sc3ccccc3c2=O)cc1`, the activity change is -108% (active).

Consider `CC(CN1CCCCC1)c1ccccc1` (stereo not given), for which the activity change is 11.2%.

With `COc1ccc(OC)c(C2C3=C(N=c4s/c(=C\c5cccc(O)c5)c(=O)n42)c2ccccc2CC3)c1` (stereo not given), the activity change is -55.4% (active).

As to `CCOc1ccccc1-c1cc(C(=O)N/N=C(\C)c2cccnc2)c2ccccc2n1`, the activity change is 6.38%.

Take `CCOC(=O)c1cnn2c(SC)ncnc12`: the activity change is -22.6%.

Consider `CS(=O)(=O)Nc1cccc(-c2cn3ccccc3n2)c1`, for which the activity change was -14%.

`Cc1nnc(SC(C)C(=O)c2c[nH]c3ccccc23)n1C1CC1` (stereo not given): the activity change is 0%.

As for `CC(C)NC(=O)/C(C#N)=C\c1ccc(N(C)C)c(Br)c1`, the activity change is -7.21%.

As to `Cc1ccc(N(C(=O)c2snc(C(N)=O)c2N)C(C(=O)NCC2CCCO2)c2c[nH]c3ccccc23)cc1` (stereo not given), the activity change is -66.2% (active).

With `Cc1ccc(S(=O)(=O)N[C@H]2CCC[C@@H]2O)cc1`, the activity change is 6.2%.

Take `CCC(CC)C(C(=O)NC1CCCC1)N1CCN(c2cc(C)nc3ccccc23)CC1` (stereo not given): the activity change is -20.5%.

As to `Fc1ccc2[nH]c3c(N4CCSCC4)ncnc3c2c1`, the activity change is -62% (active).

On to `O=C(CN1CCCCCC1)NCCN1C(=O)S/C(=C\c2ccccc2Cl)C1=O`, for which the activity change is -15.4%.

With `CN1OC[C@@H]2CN(C(=O)c3cccc4ccccc34)[C@H](c3ccc(N4CCCCC4)cc3)C[C@@H]21`, the activity change was -28.3%.

For the compound `COc1ccc(NC(=S)NCCN2CCC(C)CC2)cc1`, the activity change is -11.9%.

Regarding `O=C(NCc1nnnn1-c1ccc(Cl)cc1)c1ccc([N+](=O)[O-])o1`, the activity change is -76.1% (active).

`CCCCNCCS(=O)(=O)NCc1ccccc1`: the activity change is 24.2%.

For `COc1ccc(Cl)cc1N(CC(=O)N/N=C/c1ccc(OCC(N)=O)cc1)S(C)(=O)=O`, the activity change is 34.5%.

For `O=C(COc1ccc(S(=O)(=O)N2CCCC2)cc1[N+](=O)[O-])N1CCCCC1`, the activity change is 10.9%.

`COc1ccc(CCNC(=O)COC(=O)c2cnc(Cl)c(Cl)c2)cc1`: the activity change is -11.2%.

For the compound `COc1cccc(CNC(=O)c2n[nH]c3ccccc23)c1`, the activity change was -5.24%.

As for `Cc1cc(OCCCCOc2ccc(C#N)cc2)ccc1[N+](=O)[O-]`, the activity change is 0%.

On to `O=C(Nc1cccnc1)c1cc(Cl)ccc1Cl`, for which the activity change is -60.5% (active).

Consider `COCCNC(=O)C1(C)CCCN(Cc2cccc(F)c2)C1` (stereo not given), for which the activity change was -12.6%.

Turning to `CC(CC(=O)N1CCN(S(=O)(=O)c2ccccc2)CC1)n1cncn1` (stereo not given), the activity change is -19.9%.

For `COc1ccc(CNC(=O)CCN2C(=O)c3ccccc3C2=O)cc1`, the activity change is -9.34%.

For `COCCNC(=O)COc1ccc(N(C)S(=O)(=O)c2ccc3ccccc3c2)cc1`, the activity change is 22.7%.

For the compound `CCOC(=O)C1(C)CCCN(C(=O)c2cccc(Cl)c2)C1` (stereo not given), the activity change is 37%.

On to `Cc1ccc(S(=O)(=O)n2oc(=O)c(C3CCCCC3)c2N)cc1`, for which the activity change was -0.476%.
